Records with an inconclusive call do not appear. Calls of active or inactive are those of the source. Calls come from the whole dose curve; as a rule, active = well fitted curve in the direction sought with a large enough effect; inconclusive = small, poorly fitted or top-dose-only effect, or another doubt; inactive = no such curve, though single readings can be large; an effect the other way counts as inactive or inconclusive. Where a SMILES comes first, the peptide text is derived from it. [ ]: non-standard residue; d: D form. dPhe(4-Cl) = N[C@H](Cc1ccc(Cl)cc1)C(=O)O; d2Nal = N[C@H](Cc1ccc2ccccc2c1)C(=O)O; dCit = NC(=O)NCCC[C@@H](N)C(=O)O; d3Pal = N[C@H](Cc1cccnc1)C(=O)O
Columns and labels:
[1] = target: Glutathione peroxidase 1 (Homo sapiens) (UniProt P07203); test: Primary qHTS Assay for Inhibitors of Recombinant Selenoprotein Glutathione Peroxidase 1 (GPX1) (AID 1845191); note: nearly all actives have a fitted effect of over 65% in size; for activity, negative = inhibition: % is set by controls: 0 for no effect and ±100 for the full control effect
Method in brief: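 GR-coupled assay: compounds preincubated 30 min at room temperature with GPX1, then reaction started with CHP; final 10 nM GPX1, 1 mM GSH, 0.5 mM CHP, 0.5 mM NADPH, 100 nM GR, 0.01% BSA, pH 7.5 Tris buffer. NADPH fluorescence (340/450 nm) read at 0 and 15 min.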

[2] = target: Phospholipid hydroperoxide glutathione peroxidase GPX4 (Homo sapiens) (UniProt P36969); test: Primary qHTS Assay for Inhibitors of Recombinant Selenoprotein Glutathione Peroxidase 4 (GPX4) (AID 1845192); note: nearly all actives have a fitted effect of over 65% in size; for activity change, negative = inhibition: series mostly up to about 50 µM; % is set by controls: 0 for no effect and ±100 for the full control effect
Method in brief: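 GR-coupled assay: recombinant GPX4 preincubated 30 min with compound at room temperature; final 200 nM GPX4, 1 mM GSH, 0.5 mM cumene hydroperoxide, 0.5 mM NADPH, 100 nM GR, 0.01% BSA, pH 7.5 Tris. NADPH fluorescence (340/450 nm) read at 0 and 15 min.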

[3] = target: Luciferin 4-monooxygenase (Photinus pyralis) (UniProt P08659); test: Primary firefly luciferase (FLuc) qHTS assay for identification of artifact compounds. (AID 1845220); note: nearly all actives have a fitted effect of over 60% in size;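 for activity change, negative = inhibition: series mostly up to about 54 µM; plate controls were DMSO vehicle for no effect and no enzyme for full effect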
Method in brief: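 D-luciferin and ATP (10 uM each, final) in Tris acetate buffer pH 7.6 were incubated with compounds for 15 min at room temperature. The reaction was started with 10 nM Photinus pyralis luciferase and luminescence read after 5 min. Percent inhibition was fitted to a 4-parameter Hill equation.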

[4] = Primary fluorescence-based thiol-reactive (MSTI) qHTS assay for identification of artifact compounds. (AID 1845221);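 note: series mostly up to about 54 µM; thiol-reactive compounds lower the probe fluorescence signal; nearly all actives have a fitted effect of over 65% in size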
Method in brief: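 Curve-fitted percent inhibition (4-parameter Hill) derived from fluorescence, Ex 525/Em 598 nm, scaled with Acetyl-MSTI and MSTI; 1 h incubation at room temperature.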

[5] = test system: Nanoluciferase (engineered Oplophorus gracilirostris luciferase); test: Primary Nanoluciferase (NLuc) qHTS assay for identification of artifact compounds. (AID 1845222);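 note: series mostly up to about 54 µM; 0% = DMSO and -100% = no enzyme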
Method in brief: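 Diluted conditioned medium from NLuc-expressing S16 cells treated with compounds for 15 min at room temperature, then Nano-Glo substrate added; luminescence read after 5 min. Percent inhibition versus no-enzyme and DMSO controls fitted to 4-parameter Hill equation.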

[6] = Primary redox qHTS assay for identification of artifact compounds. (AID 1845223);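 note: 0% = DMSO and 100% = reference compound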
Method in brief: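 Amplex Red (25 uM) and HRP (250 mU/mL) in HBSS, with compounds for 15 min, then 250 uM DTT for 30 min, room temperature, dark. Fluorescence 525/598 nm read; normalized to DMSO and 10 uM DA3003; Hill fit.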

Glutathione peroxidase 1 (Homo sapiens), sequence (P07203 whole entry, looked up): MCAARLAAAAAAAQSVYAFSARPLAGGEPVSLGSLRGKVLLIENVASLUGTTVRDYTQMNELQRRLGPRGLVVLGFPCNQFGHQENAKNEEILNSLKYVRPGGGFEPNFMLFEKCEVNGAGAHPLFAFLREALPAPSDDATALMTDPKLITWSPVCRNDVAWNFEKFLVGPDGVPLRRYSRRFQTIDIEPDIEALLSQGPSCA
Phospholipid hydroperoxide glutathione peroxidase GPX4 (Homo sapiens), sequence (P36969 whole entry, looked up): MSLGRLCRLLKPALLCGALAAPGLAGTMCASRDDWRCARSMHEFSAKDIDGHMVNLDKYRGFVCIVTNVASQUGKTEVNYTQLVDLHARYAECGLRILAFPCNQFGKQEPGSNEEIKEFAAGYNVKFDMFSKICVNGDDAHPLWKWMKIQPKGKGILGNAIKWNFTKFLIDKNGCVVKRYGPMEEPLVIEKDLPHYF

NC(=O)[C@H]1CCS[C@@H]2C[C@]3(CCCN3C(=O)Cc3ccc(NC(=O)COc4ccc(Cl)cc4Cl)cc3)C(=O)N12
inactive: Potency [1] | Potency [2] | Potency [3] | Potency [4] | Potency [5] | Potency [6]

Clc1cc2c(NC3CCCC3)nnc(-c3ccncc3)c2cc1Cl
inactive: Potency [1] | Potency [2] | Potency [3] | Potency [4] | Potency [5] | Potency [6]

Nc1nc2c(ncn2[C@@H]2O[C@H](CO)[C@@H](O)[C@H]2O)c(=O)[nH]1
inactive: Potency [1] | Potency [2] | Potency [3] | Potency [4] | Potency [5] | Potency [6]

CN(C)CC1CCOC1(c1ccccc1)c1ccccc1 (stereo not given)
inactive: Potency [1] | Potency [2] | Potency [3] | Potency [4] | Potency [5] | Potency [6]

COc1c2c(c(C)c3c1C(=O)OC3)OC1(C)CC(O)C34OC(OC)(OC3(C)C)C(O)CC4(C)C1C2 (stereo not given)
inactive: Potency [1] | Potency [2] | Potency [3] | Potency [4] | Potency [5] | Potency [6]

Cc1cnc(NC(=O)Nc2cc(Br)c(C)cc2OCC2CNCCO2)cn1 (stereo not given)
inactive: Potency [1] | Potency [2] | Potency [3] | Potency [4] | Potency [5] | Potency [6]

COC(=O)[C@@]1(c2ccc(C)cc2)C[C@H]1CN1CCC(O)(c2ccccc2)CC1
inactive: Potency [1] | Potency [2] | Potency [3] | Potency [4] | Potency [5] | Potency [6]

CN(C)CCn1cc(S(=O)(=O)c2cccc(F)c2)c2cccnc21
inactive: Potency [1] | Potency [2] | Potency [3] | Potency [4] | Potency [5] | Potency [6]

CC(C)=CCC[C@](C)(O[C@@H]1O[C@H](CO)[C@@H](O)[C@H](O)[C@H]1O)[C@H]1CC[C@]2(C)[C@@H]1[C@H](O)CC1[C@@]3(C)CC[C@H](O)C(C)(C)C3[C@@H](O[C@@H]3O[C@H](CO)[C@@H](O)[C@H](O)[C@H]3O[C@@H]3OC[C@@H](O)[C@H](O)[C@H]3O)C[C@]12C (stereo not given in full)
inactive: Potency [1] | Potency [2] | activity change, negative = inhibition [3] -4.76% [at 11.6 µM] | activity change, negative = thiol reactive [4] 136% [at 11.5 µM] | activity, negative = inhibition [5] -0.941% [at 11.6 µM] | redox activity (% of DA3003) [6] 12.7% [at 11.5 µM]

CC(=O)N[C@H](Cc1ccc2ccccc2c1)C(=O)N[C@H](Cc1ccc(Cl)cc1)C(=O)N[C@H](Cc1cccnc1)C(=O)N[C@@H](CO)C(=O)N[C@@H](Cc1ccc(O)cc1)C(=O)N[C@H](CCCNC(N)=O)C(=O)N[C@@H](CC(C)C)C(=O)N[C@@H](CCCN=C(N)N)C(=O)N1CCC[C@H]1C(=O)N[C@H](C)C(N)=O (Ac-[d2Nal][dPhe(4-Cl)][d3Pal]SY[dCit]LRP[dA]-NH2)
inactive: Potency [1] | Potency [2] | Potency [3] | Potency [4] | Potency [5] | Potency [6]

C=C(F)c1sc(CNCCCNc2cc(=O)c3ccccc3[nH]2)c(C)c1Br
inactive: Potency [1] | Potency [2] | Potency [3] | Potency [4] | Potency [5] | Potency [6]

CCCN1CCC(c2cccc(S(C)(=O)=O)c2)CC1
inactive: Potency [1] | Potency [2] | Potency [3] | Potency [4] | Potency [5] | Potency [6]

c1ccc(-c2ncc(CN3CCN(c4ncccn4)CC3)[nH]2)cc1
inactive: Potency [1] | Potency [2] | Potency [3] | Potency [4] | Potency [5] | Potency [6]

CCN1CCN(Cc2ccc(NC(=O)Nc3ccc(Oc4cc(NC)ncn4)cc3)cc2C(F)(F)F)CC1
inactive: Potency [1] | Potency [2] | Potency [3] | Potency [4] | Potency [5] | Potency [6]

C[C@@H]1C[C@@H](O)[C@@]23CO[C@@H](O)[C@@H]2CCC[C@@H]3[C@@]12C[C@@H](c1ccoc1)OC2=O
inactive: Potency [1] | Potency [2] | Potency [3] | Potency [4] | Potency [5] | Potency [6]

Cc1c(NC(=O)c2cc(C(N)=O)nc3cc(F)ccc23)c(C(F)(F)F)nn1Cc1ccc(C#N)cc1
inactive: Potency [1] | Potency [2] | Potency [3] | Potency [4] | Potency [5] | Potency [6]

O=C(NCc1ccc(S(=O)(=O)c2cc(F)cc(F)c2)cc1)c1ccc2nccn2c1
inactive: Potency [1] | Potency [2] | Potency [3] | Potency [4] | Potency [5] | Potency [6]

CC(C)=CCC/C(C)=C/CO[C@@H]1O[C@H](CO)[C@@H](O)[C@H](O)[C@H]1O
inactive: Potency [1] | Potency [2] | Potency [3] | Potency [4] | Potency [5] | Potency [6]

C[C@@H]1O[C@@H](O[C@@H]2[C@@H](O)[C@@H](O[C@]3(CO)O[C@H](CO)[C@@H](O)[C@@H]3OC(=O)/C=C/c3ccc(O)cc3)O[C@H](CO)[C@H]2OC(=O)/C=C/c2ccc(O)cc2)[C@H](O)[C@H](O)[C@H]1O[C@@H]1O[C@@H](C)[C@H](O[C@@H]2OC[C@](O)(CO)[C@H]2O)[C@@H](O)[C@H]1O
inactive: Potency [1] | Potency [2] | activity change, negative = inhibition [3] -0.433% [at 11.6 µM] | activity change, negative = thiol reactive [4] 79.7% [at 11.5 µM] | activity, negative = inhibition [5] 0% [at 11.6 µM] | redox activity (% of DA3003) [6] 17.5% [at 11.5 µM]

CN1CCN(C2CCC(n3cc(-c4ccc(Oc5ccccc5)cc4)c4c(N)ncnc43)CC2)CC1 (stereo not given)
inactive: Potency [1] | Potency [2] | Potency [3] | Potency [4] | Potency [5] | Potency [6]
